Records with an inconclusive call do not appear. The source made the active and inactive calls. The calls were made as follows, unless noted: active = hit-call score of the fitted dose curve at least 0.9, where 1 is the maximum; inactive = score below 0.9.
How the values were obtained:
[1] = molecular target: Retinoic acid receptor RXR-alpha (Homo sapiens) (UniProt P19793); experiment: OT_NURR1_NURR1RXRa_0480: Odyssey Thera (OT) 8-hour HEK293T Protein Complementation Assay for Nurr1/retinoid X receptor (RXR) (AID 2283385; active = hit-call score of the fitted dose curve at least 0.9, where 1 is the maximum)
Retinoic acid receptor RXR-alpha (Homo sapiens), sequence (P19793 whole entry, looked up, the tested form may be a part): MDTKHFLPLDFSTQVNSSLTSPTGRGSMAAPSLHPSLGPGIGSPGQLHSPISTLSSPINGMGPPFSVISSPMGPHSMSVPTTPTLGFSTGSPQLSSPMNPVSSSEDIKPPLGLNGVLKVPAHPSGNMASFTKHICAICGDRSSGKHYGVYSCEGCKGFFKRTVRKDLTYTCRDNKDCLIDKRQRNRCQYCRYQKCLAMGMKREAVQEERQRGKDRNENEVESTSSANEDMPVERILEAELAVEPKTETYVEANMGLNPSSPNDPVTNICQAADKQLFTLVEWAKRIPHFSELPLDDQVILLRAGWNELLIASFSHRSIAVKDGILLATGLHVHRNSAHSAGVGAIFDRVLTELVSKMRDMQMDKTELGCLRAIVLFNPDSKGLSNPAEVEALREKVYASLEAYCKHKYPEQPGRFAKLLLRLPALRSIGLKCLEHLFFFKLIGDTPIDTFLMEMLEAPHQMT
Summary of the method: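 HEK293T cells expressing Nurr1 and RXRα fused to reporter fragments were dosed with compound for 8 hours. Complex formation was read as fluorescence intensity and analysed as gain of signal against DMSO as baseline.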

[2] = molecular target: Peroxisome proliferator-activated receptor gamma (Homo sapiens) (UniProt P37231); experiment: OT_PPARg_PPARgSRC1_0480: Odyssey Thera (OT) 8-hour Protein-Complementation Assay for Peroxisome Proliferator-activated Receptor Gamma / SRC-1 Co-activator (AID 2283387; active = hit-call score of the fitted dose curve at least 0.9, where 1 is the maximum;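 also: nuclear to cytoplasmic split Venus YFP fluorescence ratio reporting PPARg SRC-1 interaction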)
Peroxisome proliferator-activated receptor gamma (Homo sapiens), sequence (P37231 whole entry, looked up, the tested form may be a part): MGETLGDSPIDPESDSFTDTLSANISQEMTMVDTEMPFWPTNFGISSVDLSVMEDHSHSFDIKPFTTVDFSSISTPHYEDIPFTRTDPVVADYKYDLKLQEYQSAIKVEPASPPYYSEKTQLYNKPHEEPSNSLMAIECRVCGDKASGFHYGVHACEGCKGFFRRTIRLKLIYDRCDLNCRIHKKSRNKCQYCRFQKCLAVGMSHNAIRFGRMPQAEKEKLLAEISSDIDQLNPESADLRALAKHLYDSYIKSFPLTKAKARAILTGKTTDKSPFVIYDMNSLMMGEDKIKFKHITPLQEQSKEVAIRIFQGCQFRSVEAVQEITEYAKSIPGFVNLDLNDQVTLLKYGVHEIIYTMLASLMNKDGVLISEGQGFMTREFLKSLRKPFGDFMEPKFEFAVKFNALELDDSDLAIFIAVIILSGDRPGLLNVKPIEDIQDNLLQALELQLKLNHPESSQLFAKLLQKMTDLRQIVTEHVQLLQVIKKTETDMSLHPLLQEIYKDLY
Summary of the method: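 Split-YFP (IFP1/IFP2) PPARg/SRC-1 reporter, HEK293T, 37 °C, 5% CO2; 8 h compound; formaldehyde fix + Draq5; high-content imaging, N/C ratio, ≥350 cells/image, positive direction vs DMSO.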

[3] = molecular target: Peroxisome proliferator-activated receptor gamma (Homo sapiens) (UniProt P37231); experiment: OT_PPARg_PPARgSRC1_1440: Odyssey Thera (OT) 24-hour Protein-Complementation Assay for Peroxisome Proliferator-activated Receptor Gamma/ SRC-1 Co-activator (AID 2283388; active = hit-call score of the fitted dose curve at least 0.9, where 1 is the maximum;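 also: nuclear to cytoplasmic ratio of reconstituted Venus YFP fluorescence in fixed imaged cells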)
Summary of the method: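 Readout: nuclear-to-cytoplasmic 488 nm fluorescence ratio, ≥350 cells per image, 8 images per well, after 24 h compound exposure of HEK293T expressing PPARg/SRC-1 split-YFP fusions. Activity fitted in positive direction against DMSO.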

[4] = read-out: Tumor necrosis factor receptor superfamily member 6 (Homo sapiens) (UniProt P25445); experiment: LTEA_HepaRG_FAS: Life Technologies and Expression Analysis (LTEA) Assay for Fas cell surface death receptor (FAS) using HepaRG (AID 2283447); details: mRNA level, 48 h; actives raise or lower the signal
Summary of the method: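 FAS transcript level was measured by TaqMan qRT-PCR against three housekeeping genes after 48 h chemical exposure. Cells were HepaRG, 0.5% DMSO vehicle, with a top concentration of 100 uM and half-log dilutions over eight points, in duplicate.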

[5] = read-out: Fatty acid synthase (Homo sapiens) (UniProt P49327); experiment: LTEA_HepaRG_FASN: Life Technologies and Expression Analysis (LTEA) Assay for Fatty Acid Synthase (FASN) using HepaRG (AID 2283448); details: mRNA level, 48 h; actives raise or lower the signal
Summary of the method: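 Differentiated human HepaRG cells were exposed for 48 h in serum-free induction medium to eight half-log concentrations up to 100 uM in 0.5% DMSO, in duplicate. FASN mRNA was quantified by TaqMan qRT-PCR, normalized to ACTB/GAPDH/POLR2A, and fitted bidirectionally against DMSO.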

[6] = read-out: Cyclin D2 (CCND2), CCND2 (gene 894); experiment: LTEA_HepaRG_CCND2: Life Technologies and Expression Analysis (LTEA) Assay for Cyclin D2 (CCND2) using HepaRG (AID 2283449); details: mRNA level, 48 h; actives raise or lower the signal
Summary of the method: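 Read-out is CCND2 mRNA level measured by qRT-PCR in human HepaRG liver cells and normalised to three housekeeping genes. Chemicals were applied for 48 h at up to 100 uM, with gain or loss fitted relative to 0.5% DMSO.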

[7] = read-out: Cyclin Dependent Kinase Inhibitor 1A (CDKN1A), CDKN1A (gene 1026); experiment: LTEA_HepaRG_CDKN1A: Life Technologies and Expression Analysis (LTEA) Assay for Cyclin Dependent Kinase Inhibitor 1A (CDKN1A) using HepaRG (AID 2283450); details: mRNA level, 48 h; actives raise or lower the signal
Summary of the method: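 HepaRG, 48 h dosing, 8-pt half-log series from 100 uM top, 0.5% DMSO vehicle, duplicates. Readout: TaqMan qRT-PCR of CDKN1A transcript, housekeeping-normalized (ACTB, GAPDH, POLR2A). Up/down curve fit relative to DMSO.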

[8] = read-out: Cyclin D1 (CCND1), CCND1 (gene 595); experiment: LTEA_HepaRG_CCND1: Life Technologies and Expression Analysis (LTEA) Assay for Cyclin D1 (CCND1) using HepaRG (AID 2283451); details: mRNA level, 48 h; actives raise or lower the signal
Summary of the method: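 qRT-PCR (Fluidigm 96.96 array) read-out of transcript level, housekeeping-normalized (ACTB/GAPDH/POLR2A). HepaRG cells, 48 h chemical exposure, 8-point half-log series from 100 uM, 0.5% DMSO vehicle; gain or loss relative to DMSO baseline.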

[9] = read-out: catalase (CAT), CAT (gene 847); experiment: LTEA_HepaRG_CAT: Life Technologies and Expression Analysis (LTEA) Assay for catalase (CAT) using HepaRG (AID 2283452); details: mRNA level, 48 h; actives raise or lower the signal
Summary of the method: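 Expression of CAT was quantified by TaqMan qRT-PCR with ACTB/GAPDH/POLR2A normalization after 48 h chemical exposure of HepaRG. Eight-point half-log series, top 100 uM, in 0.5% DMSO; gain or loss fitted against vehicle.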

[10] = molecular target: Retinoic acid receptor RXR-alpha (Homo sapiens) (UniProt P19793); experiment: OT_NURR1_NURR1RXRa_1440: Odyssey Thera (OT) 24-hour HEK293T Protein Complementation Assay for Nurr1/retinoid X receptor (RXR) (AID 2283386; active = hit-call score of the fitted dose curve at least 0.9, where 1 is the maximum)
Summary of the method: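 HEK293T cells were dosed with compound and read 24 h later by fluorescence intensity in a protein-fragment complementation format, where Nurr1–RXRα interaction reconstitutes a split reporter. Activity was fitted as gain of signal relative to DMSO baseline.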

[11] = CEETOX_H295R_11DCORT: CeeTox H295R High-throughput Steroidogenesis Assay for 11-Deoxycortisol (11DCORT) (AID 2283432); details: actives raise or lower the signal;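 as to AC50: 11-deoxycortisol secreted into the medium measured by LC-MS/MS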
Summary of the method: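 Steroidogenesis in human H295R cells: 48 h chemical exposure after forskolin priming, 11-deoxycortisol measured by LC-MS/MS.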

[12] = CEETOX_H295R_OHPREG: CeeTox H295R High-throughput Steroidogenesis Assay for OH-Pregnenolone (OHPREG) (AID 2283434); details: actives raise or lower the signal
Summary of the method: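 Hormone levels in spent medium were measured by tandem mass spectrometry following liquid-liquid extraction. Cells (H295R) had been forskolin-stimulated (10 uM, 48 h) before a 48 h chemical exposure at 0.1% DMSO, with activity fitted in both directions against DMSO.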

[13] = CEETOX_H295R_OHPROG: CeeTox H295R High-throughput Steroidogenesis Assay for OH-Progesterone (OHPROG) (AID 2283435); details: actives raise or lower the signal
Summary of the method: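 H295R human adrenal cells were prestimulated 48 h with 10 uM forskolin, then exposed 48 h to test chemical (0.1% DMSO final). 17alpha-hydroxyprogesterone in medium was measured by HPLC-MS/MS after MTBE extraction; bidirectional fitting vs DMSO.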

[14] = CEETOX_H295R_CORTIC: CeeTox H295R High-throughput Steroidogenesis Assay for Corticosterone (CORTIC) (AID 2283437); details: actives raise or lower the signal;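 also: corticosterone secreted into medium quantified by mass spectrometry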
Summary of the method: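 Corticosterone secreted into medium is measured by reverse-phase HPLC with tandem MS following liquid-liquid extraction. Cells are forskolin-stimulated (10 uM, 48 h) before 48 h test exposure; activity fitted in both directions against DMSO.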

[15] = CEETOX_H295R_CORTISOL: CeeTox H295R High-throughput Steroidogenesis Assay for Cortisol (AID 2283438); details: actives raise or lower the signal;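 also: cortisol secreted into medium quantified by LC-MS/MS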
Summary of the method: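 H295R human adrenal cells were prestimulated 48 h with 10 uM forskolin, then exposed 48 h to test chemical (0.1% DMSO final). Medium cortisol was quantified by HPLC-MS/MS after MTBE extraction; bidirectional fitting relative to DMSO baseline.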

[16] = CEETOX_H295R_DOC: CeeTox H295R High-throughput Steroidogenesis Assay for DOC (AID 2283439); details: actives raise or lower the signal
Summary of the method: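 H295R adrenal cells prestimulated 48 h with 10 uM forskolin, then exposed 48 h to test chemical (0.1% DMSO final). Medium 11-deoxycorticosterone extracted with MTBE, quantified by HPLC-MS/MS; bidirectional fit versus DMSO baseline; MTT viability in same wells.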

[17] = CEETOX_H295R_PROG: CeeTox H295R High-throughput Steroidogenesis Assay for Progesterone (PROG) (AID 2283442); details: actives raise or lower the signal;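 also: human H295R adrenal cells primed with 10 µM forskolin before dosing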
Summary of the method: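 Progesterone read-out: HPLC-MS/MS on MTBE extracts of conditioned medium after 48 h chemical exposure of forskolin-primed (10 uM, 48 h) H295R cells. Gain or loss of signal was fitted relative to DMSO baseline.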

Measured: AC50

Fatty acid synthase (Homo sapiens), sequence (P49327 whole entry, looked up): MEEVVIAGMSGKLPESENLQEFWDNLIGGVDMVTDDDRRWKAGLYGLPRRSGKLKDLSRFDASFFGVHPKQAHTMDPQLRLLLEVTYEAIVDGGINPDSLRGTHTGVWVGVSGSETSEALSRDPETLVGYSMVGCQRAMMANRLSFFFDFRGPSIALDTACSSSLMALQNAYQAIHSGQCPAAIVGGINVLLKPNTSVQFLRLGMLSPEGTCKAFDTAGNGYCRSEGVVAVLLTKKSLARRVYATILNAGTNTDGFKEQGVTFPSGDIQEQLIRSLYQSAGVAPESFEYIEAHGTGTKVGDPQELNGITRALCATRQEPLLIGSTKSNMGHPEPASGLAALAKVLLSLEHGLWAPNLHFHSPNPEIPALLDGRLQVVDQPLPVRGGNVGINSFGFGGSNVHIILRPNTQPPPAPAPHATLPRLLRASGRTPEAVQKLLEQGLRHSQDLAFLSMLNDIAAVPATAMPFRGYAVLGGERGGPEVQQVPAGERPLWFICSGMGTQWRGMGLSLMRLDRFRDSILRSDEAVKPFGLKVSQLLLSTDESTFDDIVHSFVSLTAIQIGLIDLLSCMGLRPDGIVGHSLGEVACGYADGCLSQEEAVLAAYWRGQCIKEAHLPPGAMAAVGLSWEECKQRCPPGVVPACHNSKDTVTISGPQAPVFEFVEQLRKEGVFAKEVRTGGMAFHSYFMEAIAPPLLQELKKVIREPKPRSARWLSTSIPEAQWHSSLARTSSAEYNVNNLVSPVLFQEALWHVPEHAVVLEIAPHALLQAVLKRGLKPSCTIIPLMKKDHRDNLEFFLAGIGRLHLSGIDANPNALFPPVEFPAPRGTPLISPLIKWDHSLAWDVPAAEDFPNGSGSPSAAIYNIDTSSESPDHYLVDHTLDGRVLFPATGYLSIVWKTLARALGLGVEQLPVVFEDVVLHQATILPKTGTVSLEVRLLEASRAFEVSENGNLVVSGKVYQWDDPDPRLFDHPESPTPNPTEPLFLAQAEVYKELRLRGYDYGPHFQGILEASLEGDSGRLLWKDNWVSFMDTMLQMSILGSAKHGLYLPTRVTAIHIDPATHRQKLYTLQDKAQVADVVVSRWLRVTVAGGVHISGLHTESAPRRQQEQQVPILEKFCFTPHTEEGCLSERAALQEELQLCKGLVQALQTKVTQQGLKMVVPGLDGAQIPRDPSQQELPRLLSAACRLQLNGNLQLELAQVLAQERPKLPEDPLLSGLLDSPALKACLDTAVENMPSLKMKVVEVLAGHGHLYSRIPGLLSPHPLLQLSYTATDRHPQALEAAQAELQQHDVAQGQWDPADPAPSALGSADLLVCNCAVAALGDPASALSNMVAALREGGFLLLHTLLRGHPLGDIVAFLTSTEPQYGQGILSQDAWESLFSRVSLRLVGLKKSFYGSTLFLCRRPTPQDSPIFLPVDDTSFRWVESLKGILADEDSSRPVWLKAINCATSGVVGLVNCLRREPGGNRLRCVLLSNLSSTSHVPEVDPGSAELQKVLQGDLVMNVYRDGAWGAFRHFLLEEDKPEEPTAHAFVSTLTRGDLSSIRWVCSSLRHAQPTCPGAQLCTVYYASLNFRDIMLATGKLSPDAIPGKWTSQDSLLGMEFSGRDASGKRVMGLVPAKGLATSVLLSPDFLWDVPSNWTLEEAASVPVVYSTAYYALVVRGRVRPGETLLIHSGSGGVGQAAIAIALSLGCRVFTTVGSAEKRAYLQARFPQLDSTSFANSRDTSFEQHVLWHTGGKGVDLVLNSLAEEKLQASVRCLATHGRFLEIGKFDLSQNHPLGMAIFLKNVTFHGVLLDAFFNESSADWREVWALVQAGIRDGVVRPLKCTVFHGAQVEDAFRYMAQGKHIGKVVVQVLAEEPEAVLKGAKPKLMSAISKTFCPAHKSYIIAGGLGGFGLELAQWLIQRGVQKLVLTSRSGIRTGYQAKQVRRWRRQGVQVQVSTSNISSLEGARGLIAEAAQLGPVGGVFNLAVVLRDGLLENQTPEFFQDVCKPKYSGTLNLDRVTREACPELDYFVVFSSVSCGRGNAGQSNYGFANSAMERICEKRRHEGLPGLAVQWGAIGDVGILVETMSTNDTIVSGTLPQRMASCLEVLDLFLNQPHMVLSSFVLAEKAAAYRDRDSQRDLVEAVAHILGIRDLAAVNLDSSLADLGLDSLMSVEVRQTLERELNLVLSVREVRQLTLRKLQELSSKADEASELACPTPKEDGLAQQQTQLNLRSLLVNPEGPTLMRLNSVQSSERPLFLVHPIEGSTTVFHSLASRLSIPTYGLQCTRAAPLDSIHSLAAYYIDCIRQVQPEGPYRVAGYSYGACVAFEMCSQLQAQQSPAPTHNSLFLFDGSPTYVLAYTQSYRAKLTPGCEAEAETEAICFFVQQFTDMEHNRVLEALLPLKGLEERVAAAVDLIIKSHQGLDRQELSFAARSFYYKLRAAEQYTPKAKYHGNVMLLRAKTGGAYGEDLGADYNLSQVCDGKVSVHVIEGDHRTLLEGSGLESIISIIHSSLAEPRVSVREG

CCOP(=S)(OCC)SCCSCC
inactive: [1] | [2] | [3] | [4] | [5] | [6] | [7] | [8] | [9]

CC1=NNC(=O)N(/N=C/c2cccnc2)C1
inactive: [10] | [2] | [3] | [4] | [6] | [7] | [8]
active: [5] 13.4 µM

CCOP(=S)(OCC)Oc1ccc2c(C)c(Cl)c(=O)oc2c1
active: [11] 5 µM | [13] 1.67 µM | [16] 1.23 µM | [17] 2.59 µM
not listed: [1]
inactive: all other assays above

Cc1cc(C2CC2)nc(Nc2ccccc2)n1
inactive: [1] | [10] | [2] | [3] | [4] | [6] | [7] | [8] | [9]
active: [5] 50 µM

CNC(=O)Oc1cccc2c1OC(C)(C)O2
active: [13] 30.9 µM | [17] 4.74 µM
not listed: [6] | [9] | [10]
inactive: all other assays above

CN1COCN(Cc2cnc(Cl)s2)C1=N[N+](=O)[O-]
inactive: [1] | [10] | [2] | [3] | [4] | [5] | [7] | [8]

CCCOCC(=Nc1ccc(Cl)cc1C(F)(F)F)n1ccnc1
active: [12] 0.377 µM | [13] 0.147 µM | [15] 0.105 µM | [16] 0.165 µM | [17] 0.336 µM | [5] 50 µM | [9] 37.6 µM
not listed: [1] | [10]
inactive: all other assays above

C#CC(C)(C)NC(=O)c1cc(Cl)cc(Cl)c1
active: [11] 19.1 µM | [12] 13.4 µM | [13] 23.7 µM | [16] 7.45 µM | [17] 10.4 µM | [5] 0.0239 µM
not listed: [2] | [3] | [9] | [10]
inactive: all other assays above

Reference: PubChem BioAssay (EPA / NIEHS)
